Results from PubChem BioAssay (NCATS).
Unmarked numbers belong to inactive results. Inconclusive results are not listed. Active and inactive are the calls of the source. Calls follow the shape of the dose curve; as a rule, active = well fitted curve in the direction sought with a large enough effect; inconclusive = small, poorly fitted or top-dose-only effect, or another doubt; inactive = no such curve, though single readings can be large; an effect the other way counts as inactive or inconclusive.

test: Cellular Toxicity (caspase-3) HepG2 (AID 654); details: HepG2 caspase-3 activation, luminescence; series mostly up to 92.2 µM; caspase-3 activation: at the top concentration;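 as to caspase-3 activation: cells exposed to compound for 16 hours before reading; 0% = DMSO alone and 100% = caspase signal from 100 µM tamoxifen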
Procedure, shortened: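 Caspase 3/7 activation in HepG2 is measured as rising luminescence after a 16 hr treatment at 37 °C. Values are scaled between DMSO basal and 100 uM tamoxifen, and AC50 is fitted with the Hill equation.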
Potency is read from the fitted curve at half-maximal effect.

SMILES	caspase-3 activation [%]	Potency
Oc1ccc2cc(SSc3ccc4cc(O)ccc4c3)ccc2c1	0.956	–
Nc1ccc2cc3ccccc3cc2c1	0.00704	–
CN(C)c1ccc(C2(c3ccc(N(C)C)cc3)OC(=O)c3cc(N(C)C)ccc32)cc1	-0.221	–
Cc1cc(Nc2ccc(O)cc2)ccc1N	0.931	–
CO[C@H]1/C=C/O[C@@]2(C)Oc3c(C)c(O)c4c(O)c(c5c(c4c3C2=O)NC2(CCN(CC(C)C)CC2)N=5)=NC(=O)/C(C)=C\C=C\[C@H](C)[C@H](O)[C@@H](C)[C@@H](O)[C@@H](C)[C@H](OC(C)=O)[C@@H]1C	6.49	–
Cc1cc(O)c(C(C)(C)C)cc1Sc1cc(C(C)(C)C)c(O)cc1C	–	63.1 µM (active)
C=C(C)c1ccccc1	-0.351	–
Cc1ccc(S(=O)(=O)Oc2ccc(N=Nc3ccc(-c4ccc(N=Nc5c(O)ccc6cc(S(=O)(=O)O)cc(S(=O)(=O)O)c56)c(C)c4)cc3C)cc2)cc1	-0.0919	–
O=C1OC2(c3cc(Br)c(O)c(Br)c3Oc3c2cc(Br)c(O)c3Br)c2c(Cl)c(Cl)c(Cl)c(Cl)c21	-1.23	–
c1cc(OCC2CO2)cc(OCC2CO2)c1 (stereo unspecified)	7.44	–
ClC1=C(Cl)C(Cl)(Cl)C(Cl)=C1Cl	–	10 µM (active)
C=CC(=O)OCCOCCOC(=O)C=C	6.63	–
C/C=C1\C(=O)C[C@H]2[C@@H]3CCC4=CC(=O)CC[C@]4(C)[C@H]3CC[C@]12C	0.454	–
O=C1OC(O)C(C(Cl)Cl)=C1Cl (stereo unspecified)	-1.47	–
CNc1ccc(O)cc1	-3.96	–
CC(=O)Nc1ccc(C(=O)CCl)cc1	-4.14	–
CCC(C)Nc1ccc(NC(C)CC)cc1 (stereo unspecified)	-4.89	–
O=C=Nc1ccc(Cc2ccc(N=C=O)cc2)cc1	-0.237	–
c1ccc2c(c1)ccc1cc3c(ccc4ccccc43)cc12	-1.31	–
CC/C(=C(\c1ccccc1)c1ccc(OCCN(C)C)cc1)c1ccc(O)cc1	–	50.1 µM (active)
c1ccc2c(c1)-c1cccc3c1c-2cc1ccccc13	0.834	–
O=[N+]([O-])c1cc([N+](=O)[O-])c2ccc(S(=O)(=O)O)cc2c1O	0.31	–
O=Cc1ccc(Cl)c(Cl)c1	-0.124	–

test: Cellular Toxicity (caspase-3) Jurkat (AID 655); details: Jurkat caspase-3 activation, luminescence; caspase-3 activation: at 92.2 µM (top of the series), DMSO = 0%, tamoxifen = 100%;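 also: cells exposed to compound for 16 h at 37 °C before reading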
Procedure, shortened: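 Luminescent Caspase-Glo 3/7 read-out (20 min, room temperature) after 16 h compound treatment at 37 C of 5000 Jurkat cells per well. AC50 derived by Hill-equation fitting, scaled between DMSO basal and 100 uM tamoxifen stimulation.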

SMILES	caspase-3 activation [%]	Potency
Oc1ccc2cc(SSc3ccc4cc(O)ccc4c3)ccc2c1	9.26	–
Nc1ccc2cc3ccccc3cc2c1	-0.494	–
CN(C)c1ccc(C2(c3ccc(N(C)C)cc3)OC(=O)c3cc(N(C)C)ccc32)cc1	2.49	–
CO[C@H]1/C=C/O[C@@]2(C)Oc3c(C)c(O)c4c(O)c(c5c(c4c3C2=O)NC2(CCN(CC(C)C)CC2)N=5)=NC(=O)/C(C)=C\C=C\[C@H](C)[C@H](O)[C@@H](C)[C@@H](O)[C@@H](C)[C@H](OC(C)=O)[C@@H]1C	27.7	–
C=C(C)c1ccccc1	0.487	–
Cc1ccc(S(=O)(=O)Oc2ccc(N=Nc3ccc(-c4ccc(N=Nc5c(O)ccc6cc(S(=O)(=O)O)cc(S(=O)(=O)O)c56)c(C)c4)cc3C)cc2)cc1	-0.797	–
O=C1OC2(c3cc(Br)c(O)c(Br)c3Oc3c2cc(Br)c(O)c3Br)c2c(Cl)c(Cl)c(Cl)c(Cl)c21	-2.59	–
ClC1=C(Cl)C(Cl)(Cl)C(Cl)=C1Cl	–	0.316 µM (active)
C/C=C1\C(=O)C[C@H]2[C@@H]3CCC4=CC(=O)CC[C@]4(C)[C@H]3CC[C@]12C	19.9	–
CC(=O)Nc1ccc(C(=O)CCl)cc1	-7.07	–
CCC(C)Nc1ccc(NC(C)CC)cc1 (stereo unspecified)	-11.1	–
O=C=Nc1ccc(Cc2ccc(N=C=O)cc2)cc1	-1.22	–
c1ccc2c(c1)ccc1cc3c(ccc4ccccc43)cc12	-4.82	–
CC/C(=C(\c1ccccc1)c1ccc(OCCN(C)C)cc1)c1ccc(O)cc1	–	31.6 µM (active)
c1ccc2c(c1)-c1cccc3c1c-2cc1ccccc13	3.39	–
O=[N+]([O-])c1cc([N+](=O)[O-])c2ccc(S(=O)(=O)O)cc2c1O	1.07	–
O=Cc1ccc(Cl)c(Cl)c1	3.05	–

test: Cellular Toxicity (caspase-3) HUV-EC-C (AID 656); details: HUV-EC-C cells, caspase-3 activation (apoptosis); series mostly up to 92.2 µM; caspase-3 activation: at the top concentration
Procedure, shortened: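 Luminescent Caspase-Glo 3/7 readout after 16 h, 37 °C compound exposure of HUV-EC-C endothelial cells, 1000 per well, complete medium. AC50 derived by Hill fitting, with DMSO as baseline and 100 uM tamoxifen as full activation.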

SMILES	caspase-3 activation [%]	Potency
Oc1ccc2cc(SSc3ccc4cc(O)ccc4c3)ccc2c1	-7.32	–
Nc1ccc2cc3ccccc3cc2c1	-3.11	–
CN(C)c1ccc(C2(c3ccc(N(C)C)cc3)OC(=O)c3cc(N(C)C)ccc32)cc1	-0.182	–
Cc1cc(Nc2ccc(O)cc2)ccc1N	-7	–
CO[C@H]1/C=C/O[C@@]2(C)Oc3c(C)c(O)c4c(O)c(c5c(c4c3C2=O)NC2(CCN(CC(C)C)CC2)N=5)=NC(=O)/C(C)=C\C=C\[C@H](C)[C@H](O)[C@@H](C)[C@@H](O)[C@@H](C)[C@H](OC(C)=O)[C@@H]1C	0.917	–
Cc1cc(O)c(C(C)(C)C)cc1Sc1cc(C(C)(C)C)c(O)cc1C	–	50.1 µM (active)
C=C(C)c1ccccc1	3.33	–
Cc1ccc(S(=O)(=O)Oc2ccc(N=Nc3ccc(-c4ccc(N=Nc5c(O)ccc6cc(S(=O)(=O)O)cc(S(=O)(=O)O)c56)c(C)c4)cc3C)cc2)cc1	-2.79	–
O=C1OC2(c3cc(Br)c(O)c(Br)c3Oc3c2cc(Br)c(O)c3Br)c2c(Cl)c(Cl)c(Cl)c(Cl)c21	-5.69	–
ClC1=C(Cl)C(Cl)(Cl)C(Cl)=C1Cl	0.152	–
C=CC(=O)OCCOCCOC(=O)C=C	-6.1	–
C/C=C1\C(=O)C[C@H]2[C@@H]3CCC4=CC(=O)CC[C@]4(C)[C@H]3CC[C@]12C	2.83	–
O=C1OC(O)C(C(Cl)Cl)=C1Cl (stereo unspecified)	-4.17	–
CNc1ccc(O)cc1	-8.8	–
CC(=O)Nc1ccc(C(=O)CCl)cc1	-10.2	–
CCC(C)Nc1ccc(NC(C)CC)cc1 (stereo unspecified)	-14.7	–
O=C=Nc1ccc(Cc2ccc(N=C=O)cc2)cc1	0.596	–
c1ccc2c(c1)ccc1cc3c(ccc4ccccc43)cc12	-4.42	–
c1ccc2c(c1)-c1cccc3c1c-2cc1ccccc13	-3.14	–
O=[N+]([O-])c1cc([N+](=O)[O-])c2ccc(S(=O)(=O)O)cc2c1O	-1.88	–
O=Cc1ccc(Cl)c(Cl)c1	1.68	–
